From PubChem BioAssay (EPA / NIEHS)
Inconclusive results are not listed. Activity calls are given as the source filed them. Rule for the calls: active = hit-call score of the fitted dose curve at least 0.9, where 1 is the maximum; inconclusive = response in the unintended direction; inactive = score below 0.9.

Biological target: Retinoic acid receptor alpha (Homo sapiens) (UniProt P10276)
Assay: ATG_RARa_TRANS: Attagene TRANS-FACTORIAL HepG2 Assay for human Retinoic Acid Receptor alpha (RARa) (AID 2283005);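 for AC50: potency for increased reporter signal meaning RARa activation over DMSO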
Procedure: ATG_TRANS is a cell-based, multiplexed-readout assay that uses HepG2, a human liver cell line, with measurements taken at 24 hours after chemical dosing in a 24-well plate.ATG_RARa_TRANS is one of 30 assay component(s) measured or calculated from the ATG_TRANS assay. It is designed to make measurements of mRNA induction, a form of inducible reporter, as detected with fluorescence intensity signals by Reverse transcription polymerase chain reaction (RT-PCR) and Capillary electrophoresis technology.Data from the assay component ATG_RARa_TRANS was analyzed into 1 assay endpoint. This assay endpoint, ATG_RARa_TRANS, was analyzed in the positive analysis fitting direction relative to DMSO as the negative control and baseline of activity. Using a type of inducible reporter, measures of mRNA for gain-of-signal activity can be used to understand the reporter gene at the transcription factor-level as they relate to the gene RARA. Furthermore, this assay endpoint can be referred to as a primary readout, because this assay has produced multiple assay endpoints where this one serves a reporter gene function. To generalize the intended target to other relatable targets, this assay endpoint is annotated to the nuclear receptor intended target family, where the subfamily is non-steroidal.
Human liver HepG2 cells are transiently transfected with multiple reporter transcription units (MRTUs) in 6-well plates using FuGene 6 reagent (Roche; 3 ml FuGene/1 mg DNA). The MRTU constructs are regulated by a cis-regulating element (promoter). […] A major difference between the CIS and TRANS system is that in CIS activities of endogenous TFs are measured, whereas the TRANS assay evaluates changes in activities of exogenous, chimeric NR-Gal4 proteins. […] At the end of 24 hour incubation, total RNA was isolated using TriZol reagent (Invitrogen). The isolated RNA is then reverse-transcribed using oligo(dT) primer and Mo-MLV reverse transcriptase (Invitrogen) with DNAse I (Ambion) treatment for 30 min. The one-tenth of the produced cDNA was amplified by PCR using Taq DNA polymerase (Invitrogen) and two reporter sequence-specific primers. The PCR products were fluorescently labeled by primer extension with 6-arboxyfluorescein (6-FAM) 5'-labeled reporter sequence-specific primer (2 min at 95 C, 20 s at 68 C and 10 min at 72 C) and these products were digested with 5U of HpaI (New England Biolabs) for 2h at 37 C. The fragments were purified using Qiaquick PCR columns (Qiagen), analyzed on an ABI 3130xL genetic analyzer (Applied Biosystems) with peak positions identified by using a set of X-rhodamine (ROX)-labeled MapMarker1000 molecular weight standards (BioVentures). The raw capillary electrophoresis data was processed using Attagraph software (Attagene).

Chain of Retinoic acid receptor alpha (Homo sapiens) (P10276 whole entry, looked up): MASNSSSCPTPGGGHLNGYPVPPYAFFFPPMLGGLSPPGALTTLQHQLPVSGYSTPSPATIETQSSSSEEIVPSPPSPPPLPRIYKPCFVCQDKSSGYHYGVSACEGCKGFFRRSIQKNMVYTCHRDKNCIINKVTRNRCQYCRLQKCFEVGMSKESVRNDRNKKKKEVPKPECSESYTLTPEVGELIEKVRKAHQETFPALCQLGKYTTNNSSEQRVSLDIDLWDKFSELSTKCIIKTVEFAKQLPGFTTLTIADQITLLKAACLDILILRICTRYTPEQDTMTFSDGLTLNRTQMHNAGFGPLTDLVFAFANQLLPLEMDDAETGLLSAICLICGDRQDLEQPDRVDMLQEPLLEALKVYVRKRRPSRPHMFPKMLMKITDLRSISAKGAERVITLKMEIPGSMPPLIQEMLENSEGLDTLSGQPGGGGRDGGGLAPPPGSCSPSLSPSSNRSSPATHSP

Row | SMILES | outcome | AC50
1 | C[C@]12CC[C@@H]3c4ccc(O)cc4CC[C@H]3[C@@H]1CC[C@H]2O | inactive | –
2 | O=C1CCC(C2CCCCC2)CC1 | inactive | –
3 | O=C(O)c1ccccc1C(=O)OCc1ccccc1 | inactive | –
4 | CCO[Si](CCCNC(N)=O)(OCC)OCC | inactive | –
5 | CO[C@H]1/C=C/O[C@@]2(C)Oc3c(C)c(O)c4c(O)c(c(/C=N/N5CCN(C)CC5)c(O)c4c3C2=O)NC(=O)/C(C)=C\C=C\[C@H](C)[C@H](O)[C@@H](C)[C@@H](O)[C@@H](C)[C@H](OC(C)=O)[C@@H]1C | inactive | –
6 | c1ccc2n[nH]nc2c1 | inactive | –
7 | O=C(O)c1ccccc1-n1cc(C(=O)O)c(=O)c2cc(Nc3c(F)cc(F)cc3Cl)c(Cl)cc21 | inactive | –
8 | CCN(CC)C(=O)c1cc(S(=O)(=O)Cc2ccccc2)c(N2CCC(c3ccccc3)CC2)cc1N(CC)CCN(C)C | inactive | –
9 | CC(C)(C)c1cc(/C=C2\SC(N)=NC2=O)cc(C(C)(C)C)c1O | inactive | –
10 | Oc1ccccc1 | inactive | –
11 | Cc1ccc2oc(CN(Cc3ccccc3)C(=O)Nc3c(F)cc(F)cc3F)c(-c3ccc(Cl)cc3)c2c1 | inactive | –
12 | Cc1cccc2ccccc12 | inactive | –
13 | OCCO | inactive | –
14 | CCCCCCCCCCCCO | inactive | –
15 | CC(C)(c1cc(Br)c(O)c(Br)c1)c1cc(Br)c(O)c(Br)c1 | inactive | –
16 | Cc1oc2c(NC(=O)c3c(Cl)cccc3Cl)cccc2c1C(C)(C)O | inactive | –
17 | CCCCCCCC[Si](OCC)(OCC)OCC | inactive | –
18 | O=c1ccc2ccccc2o1 | inactive | –
19 | CCCC(=O)OCCC(C)C | inactive | –
20 | CCCCCCCCOc1ccc(C(=O)c2ccccc2)c(O)c1 | inactive | –
21 | CC(O)CC(C)(C)O (centres undefined) | inactive | –
22 | O=c1c(-c2ccc(O)cc2)coc2cc(O)cc(O)c12 | inactive | –
23 | Cc1c2ccccc2c(C)c2c1ccc1ccccc12 | inactive | –
24 | CC[C@@H]1C[C@H](N(Cc2cc(C(F)(F)F)cc(C(F)(F)F)c2)C(C)=O)c2cc(C(F)(F)F)ccc2N1C(=O)OC(C)C | – | 1100 nM (active)
